Assay [1] has as its target Rap guanine nucleotide exchange factor 3 (Homo sapiens) (UniProt O95398). Description: Confirmatory qHTS for agonist of cAMP-regulated guanine nucleotide exchange factor 3 (EPAC1) (AID 1645881;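 further: EPAC1 catalysed release of BODIPY-GDP from Rap1B seen as fluorescence loss; 100% = effect of cAMP agonist control; nearly all actives have a fitted effect of over 75% in size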). (In general: In qHTS, concentration-response curves come from the screen itself.)
Assay [2] deals with Rap guanine nucleotide exchange factor 4 (Homo sapiens) (UniProt Q8WZA2). Description: Confirmatory qHTS for agonist of cAMP-regulated guanine nucleotide exchange factor 4 (EPAC2) (AID 1645884).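 Further: nucleotide exchange releases bodipy-GDP from Rap1 and this lowers its fluorescence; on the % scale 0 is the no-effect control and ±100 the full control effect; nearly all actives have a fitted effect of over 65% in size.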
For assay [3] the target is unchanged. The assay can be described thus: Confirmatory qHTS for antagonist of cAMP-regulated guanine nucleotide exchange factor 4 (EPAC2) (AID 1645885). Further: nearly all actives have a fitted effect of over 25% in size. Further: potency means the concentration at half of the fitted maximal effect. On activity change, negative = inhibition: on the % scale 0 is the no-effect control and ±100 the full control effect.
The target in assay [4] is Rap guanine nucleotide exchange factor 3 (Homo sapiens) (UniProt O95398). The assay can be described thus: Counterscreen qHTS for antagonist of cAMP-regulated guanine nucleotide exchange factor 3 (EPAC1) (AID 1645888).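 Further: fluorescence loss as bound BODIPY-GDP is released from Rap1B; % of control where 0% means no effect.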 A digest of the protocol:
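Measured: fluorescence of BODIPY-GDP bound to Rap1B, which falls as exchange proceeds. Conditions include 50 uM competing GDP, 5 and 30 min reads, and a later cAMP challenge for antagonist detection.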

SMILES strings stand for the structures. Results filed as inconclusive are left out. Values without a mark were called inactive. The source made the active and inactive calls. The call rests on the fitted dose curve; in most records, active means well fitted curve in the direction sought with a large enough effect; inconclusive means small, poorly fitted or top-dose-only effect, or another doubt; inactive means no such curve, though single readings can be large; an effect the other way counts as inactive or inconclusive.

These results are taken from PubChem BioAssay (NCATS).

Sequence of Rap guanine nucleotide exchange factor 3 (Homo sapiens) (O95398 whole entry, looked up): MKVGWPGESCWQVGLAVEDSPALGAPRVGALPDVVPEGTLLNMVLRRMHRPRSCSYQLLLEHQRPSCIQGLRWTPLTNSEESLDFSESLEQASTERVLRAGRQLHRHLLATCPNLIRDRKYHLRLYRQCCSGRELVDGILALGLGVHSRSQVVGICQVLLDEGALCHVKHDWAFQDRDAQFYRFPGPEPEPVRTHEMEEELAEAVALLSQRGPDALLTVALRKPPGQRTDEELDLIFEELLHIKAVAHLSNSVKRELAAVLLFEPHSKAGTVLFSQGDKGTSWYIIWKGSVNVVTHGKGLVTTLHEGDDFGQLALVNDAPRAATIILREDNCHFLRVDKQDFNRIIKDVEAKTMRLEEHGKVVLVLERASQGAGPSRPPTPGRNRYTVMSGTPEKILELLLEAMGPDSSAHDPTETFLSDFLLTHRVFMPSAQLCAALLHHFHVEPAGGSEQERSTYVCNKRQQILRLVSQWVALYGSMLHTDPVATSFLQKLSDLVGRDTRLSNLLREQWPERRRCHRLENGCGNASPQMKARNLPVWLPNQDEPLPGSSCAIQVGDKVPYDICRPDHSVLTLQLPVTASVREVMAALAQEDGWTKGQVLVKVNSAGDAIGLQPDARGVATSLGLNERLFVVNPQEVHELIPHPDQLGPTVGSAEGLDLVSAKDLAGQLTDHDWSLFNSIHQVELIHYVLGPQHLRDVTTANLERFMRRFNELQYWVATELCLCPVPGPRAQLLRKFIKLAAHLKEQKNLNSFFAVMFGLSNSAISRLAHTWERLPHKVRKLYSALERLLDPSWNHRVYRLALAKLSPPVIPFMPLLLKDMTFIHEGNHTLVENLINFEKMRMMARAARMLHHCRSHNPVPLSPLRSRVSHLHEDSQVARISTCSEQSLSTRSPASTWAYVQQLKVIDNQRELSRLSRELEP
Sequence of Rap guanine nucleotide exchange factor 4 (Homo sapiens) (Q8WZA2 whole entry, looked up): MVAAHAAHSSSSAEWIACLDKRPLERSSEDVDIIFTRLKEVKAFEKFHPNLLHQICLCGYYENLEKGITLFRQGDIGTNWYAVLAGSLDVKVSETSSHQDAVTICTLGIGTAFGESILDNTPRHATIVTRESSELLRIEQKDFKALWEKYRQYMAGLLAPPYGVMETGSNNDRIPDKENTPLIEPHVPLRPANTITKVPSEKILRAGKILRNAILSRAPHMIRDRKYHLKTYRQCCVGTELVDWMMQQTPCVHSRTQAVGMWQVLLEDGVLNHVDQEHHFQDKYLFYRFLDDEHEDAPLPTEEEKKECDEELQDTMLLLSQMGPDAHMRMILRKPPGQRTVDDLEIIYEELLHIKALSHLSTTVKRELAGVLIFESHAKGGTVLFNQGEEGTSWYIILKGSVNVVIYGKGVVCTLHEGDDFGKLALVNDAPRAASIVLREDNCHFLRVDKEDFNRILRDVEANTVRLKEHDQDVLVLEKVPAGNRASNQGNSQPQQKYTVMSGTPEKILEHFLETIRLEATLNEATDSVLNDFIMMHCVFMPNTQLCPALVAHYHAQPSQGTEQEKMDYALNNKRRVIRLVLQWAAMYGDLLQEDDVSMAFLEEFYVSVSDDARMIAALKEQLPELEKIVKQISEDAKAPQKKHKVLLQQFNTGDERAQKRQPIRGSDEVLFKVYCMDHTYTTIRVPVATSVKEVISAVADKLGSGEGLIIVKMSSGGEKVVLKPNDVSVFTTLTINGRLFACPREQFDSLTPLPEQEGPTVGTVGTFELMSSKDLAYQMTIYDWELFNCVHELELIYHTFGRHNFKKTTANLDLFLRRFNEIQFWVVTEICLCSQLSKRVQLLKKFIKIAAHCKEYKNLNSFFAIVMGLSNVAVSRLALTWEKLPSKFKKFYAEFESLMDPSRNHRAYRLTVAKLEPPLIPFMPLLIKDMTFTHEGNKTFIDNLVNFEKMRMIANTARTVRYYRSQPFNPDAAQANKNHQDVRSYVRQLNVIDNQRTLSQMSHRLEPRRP

Regarding `CCc1nc2c(OCCC3CCCCC3)cccn2c1N(C)C(=O)c1ccc(C)cc1`, the Potency result in assay [1], in assay [2], in assay [3] and in assay [4] was “inactive” each time.

With `COc1ccccc1-c1nnc(SCC(=O)c2ccc(C3CCCCC3)cc2)n1Cc1ccco1`, the Potency result in assay [1], in assay [2], in assay [3] and in assay [4] was “inactive” in each case.

Consider `CC(C)C1COC(c2cccn2Cc2ccccc2Cl)=N1` (stereo not given), for which the Potency entry in assay [1] and in assay [3] was “inactive” throughout. Also, in assay [2], the activation was 14.2% [at 17.1 µM, percent relative to cAMP agonist control]. For the same compound, the activity change, negative = inhibition in assay [4] is -4.02% [at 30.8 µM].

For the compound `NC(=O)[C@H]1CC2(CC(c3cccc(NC(=O)[C@H]4CCC(=O)N4)c3)=NO2)CN1C(=O)c1ccccc1` (stereo not given in full), the Potency result in assay [1], in assay [2], in assay [3] and in assay [4] was “inactive” throughout.

`O=C(/C=C/c1ccccc1Cl)c1ccc(O)cc1`: the Potency result in assay [1] and in assay [3] was “inactive” each time. In addition, the activation in assay [2] is 13.2% [at 17.1 µM, percent relative to cAMP agonist control]. The activity change, negative = inhibition in assay [4] is 8.95% [at 30.8 µM].

In the case of `Cc1cccc(-c2nc3c(cnn3-c3ccccc3)c(=O)n2-c2cccc(Cl)c2)c1`, the Potency result in assay [1], in assay [2] and in assay [4] was “inactive” throughout. The outcome in assay [3] is “inactive [at 12.7 µM]”.

For the compound `COc1ccc(NC(=O)CN(C)C(=O)c2cc(-c3ccco3)nc3ccccc23)cc1`, the Potency result in assay [1], in assay [2], in assay [3] and in assay [4] was “inactive” throughout.

With `COc1ccccc1C(C(=O)c1ccccc1)c1ccc(O)cc1` (stereo not given), the Potency entry in assay [1] and in assay [3] was “inactive” throughout. Besides, in assay [2], the activation was 3.15% [at 17.1 µM, percent relative to cAMP agonist control]. Besides, in assay [4], the activity change, negative = inhibition was -22.7% [at 30.8 µM].

For `COc1ccc(-n2c(NC(=O)c3ccco3)c(C#N)c3nc4ccccc4nc32)cc1`, the Potency entry in assay [1], in assay [2], in assay [3] and in assay [4] was “inactive” throughout.

Consider `COCCCNC(=O)C[C@@H]1C[C@@]2(C(=O)OC)CCCCC=C2N(Cc2cccc3ccccc23)C1=O`, for which the Potency result in assay [1] and in assay [3] was “inactive” in each case. In addition, the activation in assay [2] was 3.32% [at 17.1 µM, percent relative to cAMP agonist control]. In addition, in assay [4], the activity change, negative = inhibition is -43.8% [at 30.8 µM].

As to `Cc1cc(C)cc(-n2ccnc2SCC(=O)Nc2ccc3c(c2)OCO3)c1`, the Potency result in assay [1], in assay [2], in assay [3] and in assay [4] was “inactive” throughout.

On to `Cn1cccc1C(=O)NC(=O)COC(=O)c1ccc(S(C)(=O)=O)c([N+](=O)[O-])c1`, for which the Potency entry in assay [1] and in assay [3] was “inactive” each time. In assay [2], the activation was -3.13% [at 17.1 µM, percent relative to cAMP agonist control]. Further, in assay [4], the activity change, negative = inhibition was -20.5% [at 30.8 µM].

Consider `CCC(=O)NC(c1ccc(OC)cc1)c1c(O)ccc2ccccc12` (stereo not given), for which the Potency result in assay [1], in assay [2], in assay [3] and in assay [4] was “inactive” each time.

For the compound `Fc1ccccc1C1CC(c2ccco2)=Nc2ccccc2S1` (stereo not given), the Potency result in assay [1] and in assay [3] was “inactive” throughout. Moreover, the activation in assay [2] was 8.88% [at 17.1 µM, percent relative to cAMP agonist control]. Also, in assay [4], the activity change, negative = inhibition is -3.18% [at 30.8 µM].

Consider `Cn1c(SCC(=O)c2cc(Cl)c(Cl)s2)nnc1-c1ccco1`, for which the Potency result in assay [1], in assay [2], in assay [3] and in assay [4] was “inactive” throughout.

In the case of `CC1OC(CC(=O)O)CC2=C1C(=O)c1c(O)cccc1C2=O` (stereo not given), the Potency entry in assay [1], in assay [2], in assay [3] and in assay [4] was “inactive” throughout.

Take `Cc1cccc([C@H]2[C@@H]3C=CCC[C@@H]3C(=O)N2Cc2ccccc2)c1`: the Potency entry in assay [1], in assay [2] and in assay [4] was “inactive” each time. Further, the Potency in assay [3] was 42.6 µM (active).

Regarding `Cc1ccc(C)c(-c2ccc(=O)n(C(C)C(=O)Nc3ccccc3C(F)(F)F)n2)c1` (stereo not given), the Potency result in assay [1], in assay [2] and in assay [4] was “inactive” in each case. For the same compound, the outcome in assay [3] is “inactive [at 12.7 µM]”.

Regarding `CCOC(=O)c1ccccc1NC(=O)c1c(C)oc2ncnc(N3CCOCC3)c12`, the Potency result in assay [1], in assay [2], in assay [3] and in assay [4] was “inactive” throughout.

On to `Cc1cc(C)c(S(=O)(=O)/N=C2\C=C(Nc3ccc(C(=O)O)cc3)C(=O)c3ccccc32)c(C)c1`, for which the Potency entry in assay [1], in assay [2], in assay [3] and in assay [4] was “inactive” throughout.

Take `COc1ccc(NC(=O)CSc2nc(O)cc(=O)n2-c2ccc(OC)cc2)cc1`: the Potency entry in assay [1], in assay [2], in assay [3] and in assay [4] was “inactive” throughout.

Take `CCOC(=O)N1CCC(Nc2nc3ccccc3n3cnnc23)CC1`: the Potency result in assay [1] and in assay [3] was “inactive” throughout. The activation in assay [2] is 3.86% [at 17.1 µM, percent relative to cAMP agonist control]. In addition, the activity change, negative = inhibition in assay [4] was -12.2% [at 30.8 µM].

On to `CC(C)=CCC[C@H](C)C[C@@H]1Cc2[nH][nH]c(=O)c2[C@@H](c2ccc(F)cc2)O1`, for which the Potency result in assay [1] and in assay [3] was “inactive” each time. Moreover, the activation in assay [2] is 5.46% [at 17.1 µM, percent relative to cAMP agonist control]. Further, in assay [4], the activity change, negative = inhibition was -22.9% [at 30.8 µM].

As for `Cc1ccc(C)c(N2CCN(C(=O)c3ccc4c(=O)n5c(nc4c3)CCCCC5)CC2)c1`, the Potency entry in assay [1] and in assay [3] was “inactive” each time. Also, the activation in assay [2] was 5.24% [at 17.1 µM, percent relative to cAMP agonist control]. Also, in assay [4], the activity change, negative = inhibition is -18% [at 30.8 µM].

Turning to `Cc1ccc(-c2nc3c(c(=O)[nH]c(=O)n3Cc3ccccc3)n2C)o1`, the Potency result in assay [1], in assay [2], in assay [3] and in assay [4] was “inactive” throughout.

Take `CCCOc1ccc(/C=C2/C(=O)ON=C2C)cc1Cl`: the Potency entry in assay [1], in assay [2], in assay [3] and in assay [4] was “inactive” throughout.

For `O=C(CSc1ccc(-c2ccco2)nn1)c1cccc([N+](=O)[O-])c1`, the Potency result in assay [1], in assay [2], in assay [3] and in assay [4] was “inactive” in each case.

As to `Oc1ccc(NCc2ccccc2OCc2ccccc2F)cc1`, the Potency entry in assay [1], in assay [2], in assay [3] and in assay [4] was “inactive” throughout.

Turning to `Cc1occc1-c1nnc(SCC(=O)c2cc3ccccc3oc2=O)o1`, the Potency result in assay [1] and in assay [3] was “inactive” in each case. Further, the activation in assay [2] is -0.174% [at 17.1 µM, percent relative to cAMP agonist control]. Moreover, in assay [4], the activity change, negative = inhibition was -0.143% [at 30.8 µM].

Consider `COCCNc1nc2cc(-c3ccsc3)sc2c(=O)n1C`, for which the Potency entry in assay [1], in assay [2], in assay [3] and in assay [4] was “inactive” throughout.

`O=C(O)c1ccc(N2C(=O)CC(SC(=NCc3ccc4c(c3)OCO4)Nc3ccc(F)cc3)C2=O)cc1` (stereo not given): the Potency entry in assay [1], in assay [2], in assay [3] and in assay [4] was “inactive” each time.

Take `O=c1c([N+](=O)[O-])cn(Cc2ccccc2)c(=O)n1Cc1ccccc1`: the Potency entry in assay [1] and in assay [3] was “inactive” each time. Also, the activation in assay [2] is 6.36% [at 17.1 µM, percent relative to cAMP agonist control]. The activity change, negative = inhibition in assay [4] was -12.8% [at 30.8 µM].

As to `Cc1ccc(-c2nc3ccc(Br)cn3c2Cc2ccccc2)cc1`, the Potency result in assay [1], in assay [2], in assay [3] and in assay [4] was “inactive” each time.

`COC(=O)C1(C)CC1(c1ccccc1)c1ccccc1` (stereo not given): the Potency result in assay [1] and in assay [3] was “inactive” throughout. Besides, in assay [2], the activation was 12.4% [at 17.1 µM, percent relative to cAMP agonist control]. Also, the activity change, negative = inhibition in assay [4] is 1.55% [at 30.8 µM].

Turning to `O=C(Nc1sc2c(c1C(=O)O)CCCC2)c1ccc(Cl)cc1`, the Potency result in assay [1] and in assay [3] was “inactive” in each case. Moreover, the activation in assay [2] was 1.39% [at 17.1 µM, percent relative to cAMP agonist control]. In addition, the activity change, negative = inhibition in assay [4] was -8.59% [at 30.8 µM].
